TDP1 cell noCPT – qHTS for Inhibitors of human tyrosyl-DNA phosphodiesterase 1 (TDP1): qHTS in cells in absence of CPT. DT40 Tdp1-/- hTDP1 cells, no CPT, ATP luminescence, 48 h. Potency, µM (highest dose often 46.2 µM), for the others: at the highest dose activity change, negative = growth inhibition, most hits filed as inhibitors. 15% of 420,000 active. AID 686978, 2013; further: potency means the concentration at half of the fitted maximal effect; nearly all actives have a fitted effect of over 55% in size
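Stably hTDP1-transfected Tdp1-null chicken DT40 cells were treated with library compounds minus camptothecin and grown for at least 48 hr at 37 °C, after which cellular ATP was quantified by luminescence.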
TDP1 cell CPT – qHTS for Inhibitors of human tyrosyl-DNA phosphodiesterase 1 (TDP1): qHTS in cells in presence of CPT; chicken DT40 Tdp1-/-;hTDP1 cells + 20 nM CPT, ATP luminescence, 48 h; Potency, µM (doses to about 46.2 µM), for the others: top-dose activity change, negative = growth inhibition, usual class: inhibitors; 12% of 420,000 active; AID 686979, 2013; further: potency means the concentration at half of the fitted maximal effect; nearly all actives have a fitted effect of over 55% in size
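Cell growth measured by CellTiter-Glo luminescence after a minimum 48 h, 37 C compound exposure with 20 nM CPT in Tdp1-knockout DT40 cells stably expressing hTDP1, seeded 400/well; qHTS titration format.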
IL1B secr inh – qHTS for Inhibitors of Inflammasome Signaling: IL-1-beta AlphaLISA Primary Screen | activity change, % at 57.5 µM | 4.7% of 360,000 active | THP-1 LPS/ATP IL-1B secretion, AlphaLISA, 16 h; active compounds read low; in the data active means activity change below about -50%; inconclusive means mostly about -30% to -49%
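THP-1 cells pretreated 1 hr with compounds (up to 57.5 uM final), then stimulated with LPS (250 ng/mL final) plus ATP (1.25 mM final); secreted IL-1B measured by AlphaLISA after 16 hr, decreased signal indicating inhibition.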
uPA surface inh – qHTS for Inhibitors of Cell Surface uPA Generation; cell surface uPA generation assay, qHTS; Potency, µM (doses to about 38.3 µM), for inactives: at the top dose activity change, negative = inhibition, actives largely listed as inhibitors; 0.31% of 330,000 active; AID 540303, 2011; active means well fitted inhibition curve with a large enough effect; inconclusive means small, poorly fitted or top-dose-only effect; inactive means no such curve, though single readings can be large or run the other way; tested in mouse RAW 264.7 cells; further: potency means the concentration at half of the fitted maximal effect; nearly all actives have a fitted effect of over 55% in size
HT1080-NT tox – qHTS for induction of synthetic lethality in tumor cells producing 2HG: qHTS for the HT-1080-NT fibrosarcoma cell line; Potency, µM (top dose mostly 46.1 µM), for the others: at the top dose activity, negative = less viability, actives largely listed as cytotoxic; HT-1080-NT fibrosarcoma viability, CellTiter-Glo ATP luminescence, 48 h; 1.6% of 360,000 active;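 further: NT is the 2HG producing partner of a matched IDH1 knockdown line; potency means the concentration at half of the fitted maximal effect; 0% = DMSO-treated cells and -100% = media-only wells without cells; nearly all actives have a fitted effect of over 55% in size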
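Viability of the 2HG-overproducing fibrosarcoma line after 48 hours of compound exposure at 37 degrees C was determined by luminescence with CellTiter-Glo, and concentration-effect curves were then fitted and categorized.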
HT1080 IDH1KD tx – qHTS for induction of synthetic lethality in tumor cells producing 2HG: qHTS for the HT-1080-IDH1KD cell line; HT-1080 IDH1 knockdown viability, ATP luminescence, 48 h; AID 686971, 2013; 2% of 360,000 active; Potency, µM (highest dose often 46.1 µM), for inactives: at the highest dose activity, negative = toxicity, usual class: cytotoxic;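 further: potency means the concentration at half of the fitted maximal effect; 0% = DMSO wells and -100% = cell-free medium wells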
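% activity derives from luminescence (CellTiter-Glo), normalised to DMSO and no-cell wells. HT-1080-IDH1KD cells, 750/well, had 48 h compound exposure at 37 °C.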
Active calls of the source: *; ? = inconclusive; · = no result shown; [ ] = dose if it differs, or a comment. This is a sample that favours compounds with a hit; in the whole collection about 19% have one here. Unless noted, the call rests on the fitted dose curve; in most records, active means well fitted curve in the direction sought with a large enough effect; inconclusive means small, poorly fitted or top-dose-only effect, or another doubt; inactive means no such curve, though single readings can be large; an effect the other way counts as inactive or inconclusive. Unless noted, on the % scale 0 is the no-effect control and ±100 the full control effect.

SMILES	TDP1 cell noCPT	TDP1 cell CPT	IL1B secr inh	uPA surface inh	HT1080-NT tox	HT1080 IDH1KD tx
O=C1NC[C@H](Cc2ccccc2)N(C[C@@H]2CCCN2C[C@H](Cc2ccccc2)N2C[C@H](Cc3ccccc3)N(CCc3ccccc3)C(=O)C2=O)C1=O	?	?	-70*	·	?	?
O=C(Nc1nc2ccc(C(=O)N3CCCCC3)cc2s1)C1CCCCC1	4.1µM*	2.6µM*	49	-3%	?	?
Cn1nc(C(=O)NCC2COc3ccccc3O2)c2ccccc2c1=O (configuration not stated)	21µM*	23µM*	6	-13%	-4%	0%
Cc1ccnc2nc(C(=O)OCC(=O)N(Cc3ccccc3)C(C)C)nn12	-18%	2%	-6	17%	7%	4%
Cc1ccc(NC(=O)Nc2nnc(N(CC(C)C)CC(C)C)s2)cc1Cl	16µM*	9.2µM*	·	·	·	·
Cc1nn(-c2ccc(Cl)cc2)c2[nH]c(=O)c(CNCc3ccc4c(c3)OCO4)cc12	18µM*	18µM*	-16	2%	-13%	-1%
COc1ccc(-c2c(C)nn3c(N)c(C#N)cnc23)cc1OC	13µM*	7.3µM*	-2	-8%	-5%	-18%
COc1cccc(-c2cnc3c(NC=O)cc(-c4ccc(N(C)C)cc4)cn23)c1	8.2µM*	15µM*	19	·	?	18µM*
COc1ncc2ncc(=O)n(C[C@H]3CCCO3)c2n1	4%	0%	·	·	·	·
CCOc1ccc(NC(=O)CN(C)C(=O)c2cn3ccccc3n2)cc1OCC	-2%	-15%	14	-9%	8%	-4%
COc1ccccc1NC(=O)COC(=O)CC(C)(C)CC1=NS(=O)(=O)c2ccccc2N1	?	23µM*	-4	-4%	-3%	-11%
O=C(O)C1CCN(S(=O)(=O)c2ccc(N3CCOCC3)c([N+](=O)[O-])c2)CC1	?	-4%	-13	5%	-7%	14%
Cc1cc(C)nc(Sc2nc(C)nc3c2oc2ccccc23)n1	23µM*	?	?	-12%	?	?
Cc1ccc(-c2cn3cccc(C)c3n2)cc1	?	-20%	17	-8%	-7%	-21%
Cc1ccc2nc(C3CCCCC3)c(Cc3ccccc3C(F)(F)F)n2c1	16µM*	-102%	-6	·	?	?
COc1ccc(C(=O)NCCCSc2ccccc2)cc1F	?	-27%	-18	0%	18%	1%
CCn1ccc2c(OCC(=O)Nc3ccc(OC)cc3OC)cccc2c1=O	6.5µM*	?	·	·	·	·
C[C@H]1CN=C(N(C)C)N1CCC1CCCCC1	16µM*	?	12	-20%	3%	2%
COc1ccccc1NC(=O)c1cc2ccccc2o/c1=N\O	21µM*	21µM*	-18	0%	-1%	0%
CCN(CC)C(=O)c1c(C)nc2ccccn12	4%	2%	26	-1%	3%	14%
COc1ccccc1N1CCN(C(=O)c2cc(-c3ccc(F)cc3)[nH]c2C)CC1	?	?	-14	-2%	?	?
COc1ccc(SC[C@H](Cc2ccccc2)N2CC[C@@H](NC(=O)OCc3ccccc3)CCC2=O)cc1	16µM*	?	-16	?	0%	0%
O=C(Oc1ccccc1)N1CCC2(CCCN(c3cccc(-c4ccccc4)c3)C2)CC1	?	-30%	·	·	·	·
O=S(=O)(Nc1ccc2c(c1)OCCO2)c1ccc(F)cc1	-15%	?	-9	·	0%	-18%
CCOC(=O)COc1c(Cl)cc(C2NC(=S)NC(c3ccccc3)=C2C(C)=O)cc1OCC (configuration not stated)	9%	-4%	0	1%	-11%	1%
SMILES	TDP1 cell noCPT	TDP1 cell CPT	IL1B secr inh	uPA surface inh	HT1080-NT tox	HT1080 IDH1KD tx
CS(=O)(=O)c1ccc(C(=O)OCc2nnc(-c3ccc(Cl)cc3)o2)cc1[N+](=O)[O-]	4.6µM*	3.3µM*	-77*	-7%	?	18µM*
Cc1cccc(Cc2c(C)nc3nc(SCC(=O)NC4CCCCC4)nn3c2C)c1	-4%	-29%	·	·	·	·
COC(=O)c1ccccc1NC(=O)c1cc2c(s1)-c1ccccc1OC2	?	16µM*	·	·	·	·
CN(CC(=O)NCCC1=CCCCC1)S(=O)(=O)c1ccc2c(c1)c(=O)n(C)c(=O)n2C	?	8.2µM*	-10	-4%	-4%	0%
O=C(NCc1cccc(F)c1)c1ccc2nc(N3CCCCC3)sc2c1	-29%	?	·	·	·	·
O=C(Nc1cccc(/C=C/c2nc3ccccc3c(=O)[nH]2)c1)c1ccccc1Cl	15µM*	16µM*	-52*	-11%	?	?
O=C(Cn1c(=O)oc2cc(S(=O)(=O)N3CCCC3)ccc21)NC1CCCCC1	-28%	-3%	-21	16%	0%	-1%
Cc1cc(-c2c(C)[nH]n(-c3ccc(Cl)cc3)c2=O)n[nH]1	13µM*	7.3µM*	148	-7%	?	?
CC(=O)c1sc(NC(=O)c2c(-c3ccccc3)c(-c3ccccc3)nn(C)c2=O)nc1C	0.52µM*	0.41µM*	·	·	·	·
O=C(CSCc1ccc(Cl)cc1)NCc1ccccn1	-18%	-4%	-3	-9%	-5%	?
NNC(=O)Nc1cccc(C(F)(F)F)c1	19%	-7%	17	0%	8%	13%
CNC(=O)c1c(C)noc1C	-5%	1%	8	2%	-1%	4%
COc1ccc(CCNc2nc(C)c(C(C)=O)s2)cc1OC	?	?	0	-8%	11%	3%
Cc1ccc(S(=O)(=O)c2cn(Cc3ccccc3)c3cc(N4CCCC4)c(F)cc3c2=O)cc1	5.8µM*	5.8µM*	·	·	·	·
O=C(CN1CCCc2ccccc21)Nc1cccc(S(=O)(=O)N2CCCC2)c1	?	?	20	·	2%	0%

Source: PubChem BioAssay
